Giardia killer = Giardia lamblia killing. 0.15% of 340,000 active. activity change, % at 7.66 µM, hits read low. AID 540267. Giardia lamblia trophozoite viability; in the data active = activity change below about -80%; inconclusive = between about -30% and that limit;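 note: parasites exposed to compound for two days anaerobically before the ATP read; % is set by controls: 0 for no effect and ±100 for the full control effect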
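Compounds were tested on trophozoites seeded at 100 cells/well and held 48 hrs at 37 deg C anaerobically. An ATP-based luminescent kit measured the remaining live cells.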
HT1080 IDH1KD tx = kills HT-1080 cells with IDH1 knockdown; HT-1080 IDH1 knockdown viability, ATP luminescence, 48 h; Potency, µM (doses to about 46.1 µM), for the others: at the highest dose activity, negative = toxicity, hits mostly cytotoxic; 2% of 360,000 active;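 note: potency is the fitted concentration of half-maximal effect; 0% = DMSO wells and -100% = cell-free medium wells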
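In this qHTS, HT-1080 cells depleted of IDH1 are exposed for 48 h at 37 °C to compound titrations. Toxicity is scored from CellTiter-Glo luminescence, with DMSO as full viability and medium alone as none.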
HepG2 tox = counter-screen for TGF-b inhibitors: cytotoxicity in HepG2 cells | 0.76% of 410,000 active | HepG2 CAGA-GFP viability, ATP luminescence, 18 h | AID 588856 | Potency, µM (titrated, usually from 46.1 µM), without a hit: at the highest dose activity change, negative = cytotoxicity, usual class: cytotoxic; note: potency is the fitted concentration of half-maximal effect
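HepG2 CAGA-GFP cells (1000/well, DMEM with 1% FBS) received compound, then TGF-beta at 500 pg/mL final, and were incubated 18 hours at 37 degrees C. Viability was read by CellTiter-Glo luminescence. Media-only wells were set as complete cell-killing and DMSO as no toxicity.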
IL-1B inflam inh = inflammasome signaling inhibition, IL-1 beta readout | AID 743279 | activity change, % at 57.5 µM | 4.7% of 360,000 active | THP-1 LPS/ATP IL-1B secretion, AlphaLISA, 16 h; stronger effect = lower value; in the data active = activity change below about -50%; inconclusive = mostly about -30% to -49%; note: % is set by controls: 0 for no effect and ±100 for the full control effect
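THP-1 cells pretreated 1 hr with compounds (up to 57.5 uM final), then stimulated with LPS (250 ng/mL final) plus ATP (1.25 mM final); secreted IL-1B measured by AlphaLISA after 16 hr, decreased signal indicating inhibition.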
HT1080-NT tox = kills 2HG-producing HT-1080-NT fibrosarcoma cells. Potency, µM (highest dose often 46.1 µM), for inactives: top-dose activity, negative = less viability, usual class: cytotoxic. 1.6% of 360,000 active. AID 686970. HT-1080-NT fibrosarcoma viability, CellTiter-Glo ATP luminescence, 48 h;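 note: NT is the 2HG producing partner of a matched IDH1 knockdown line; potency is the fitted concentration of half-maximal effect; 0% = DMSO-treated cells and -100% = media-only wells without cells; nearly all actives have a fitted effect of over 55% in size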
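HT-1080-NT; 750 cells/well; 5% FBS RPMI; 48 h compound, 37 degrees C; CellTiter-Glo luminescence; curve fitting and curve-class assignment.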
TGFb inhibitor = TGF-b pathway inhibition; Potency, µM (titrated, usually from 46.1 µM), for inactives: at the top dose activity, negative = inhibition, most hits filed as inhibitors; 1.2% of 410,000 active; HepG2 CAGA-GFP TGF-b/SMAD3 reporter, GFP fluorescence, 18 h; TGF-beta stimulated, 500 pg/mL final; note: potency is the fitted concentration of half-maximal effect; % is set by controls: 0 for no effect and ±100 for the full control effect; nearly all actives have a fitted effect of over 65% in size
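Cell-based qHTS in HEPG2 carrying a CAGA-GFP Smad reporter; compounds added before 500 pg/mL final TGF-beta, 18 h incubation at 37 degrees C, GFP fluorescence quantified per cell by imaging cytometry.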
* hit, by the source's call; ? = inconclusive; . = no result shown; ! = a repeat was not active. Sampled rows, rich in hits. Any-hit rate of the full collection: about 6.5%. Unless noted, calls come from the whole dose curve; as a rule, active = well fitted curve in the direction sought with a large enough effect; inconclusive = small, poorly fitted or top-dose-only effect, or another doubt; inactive = no such curve, though single readings can be large; an effect the other way counts as inactive or inconclusive.

SMILES | Giardia killer | HT1080 IDH1KD tx | HepG2 tox | IL-1B inflam inh | HT1080-NT tox | TGFb inhibitor
O=C(Nc1ccc(Cl)cc1)NC1CCCC1Cc1ccco1 (configuration not stated) | -11 | ? | -16% | -89* | -15% | ?
Cc1cccc(OCCC(=O)NCC(=O)Nc2cccc(C)c2C)c1 | -1 | -10% | -2% | 0 | -2% | ?
CCn1c(=O)c(NC(=O)c2ccccc2)c2n(c1=S)CCCCC2 | -8 | 2% | 19% | 16 | 0% | 33%
COc1ccccc1NS(=O)(=O)c1cc(NC(=O)c2ccc(Cl)nc2)ccc1Cl | -23 | ? | -26% | -63* | ? | ?
CC(C)(C)NC(=O)CSc1nnc(-c2ccccc2)c(-c2ccccc2)n1 | 45 | -13% | -30% | -84* | -28% | -23%
COc1cc(C(=O)NC(=S)NNC(=O)c2cnccn2)cc(OC)c1OC | ? | 15µM* | -4% | 11 | ? | -4%
COc1ccc([C@H]2[C@H](C(=O)C(C)(C)C)N3N=Cc4ccccc4C3C23C(=O)OC(C)(C)OC3=O)cc1 (some centres not stated) | 4 | 21% | 6% | 15 | 10% | 0%
COc1ccccc1-c1cn[nH]c1-c1ccc(OCc2ccc(F)cc2)cc1O | -7 | ? | -35% | -52* | ? | ?
Cc1ccc(C(=O)/C=C/c2cn(CC(O)CN3CCCCCC3)c3ccccc23)cc1 (configuration not stated) | . | . | -107% | . | . | ?
NC(=O)c1ccsc1NC(=O)c1ccc2c(c1)CCCC2 | ? | ? | -62% | -55* | ? | ?
Cc1ccc(-n2c(-c3ccccc3)c[n+]3c2CCc2ccccc2-3)c(C)c1 | 2 | ? | -26% | -99* | 23µM* | ?
